Compounds with a hit are over-represented: about 7.4% of the library has one in this group of screens.
FLuc modulator: firefly luciferase modulation, counter-screen for miR-21 project | purified FLuc, Km substrates, luminescence inhibition | Potency, µM (doses to about 57.5 µM), most hits filed as inhibitors | 6.9% of 360,000 active; also: nearly all actives have a fitted effect of over 55% in size
Target sequence (P08659 whole entry, looked up): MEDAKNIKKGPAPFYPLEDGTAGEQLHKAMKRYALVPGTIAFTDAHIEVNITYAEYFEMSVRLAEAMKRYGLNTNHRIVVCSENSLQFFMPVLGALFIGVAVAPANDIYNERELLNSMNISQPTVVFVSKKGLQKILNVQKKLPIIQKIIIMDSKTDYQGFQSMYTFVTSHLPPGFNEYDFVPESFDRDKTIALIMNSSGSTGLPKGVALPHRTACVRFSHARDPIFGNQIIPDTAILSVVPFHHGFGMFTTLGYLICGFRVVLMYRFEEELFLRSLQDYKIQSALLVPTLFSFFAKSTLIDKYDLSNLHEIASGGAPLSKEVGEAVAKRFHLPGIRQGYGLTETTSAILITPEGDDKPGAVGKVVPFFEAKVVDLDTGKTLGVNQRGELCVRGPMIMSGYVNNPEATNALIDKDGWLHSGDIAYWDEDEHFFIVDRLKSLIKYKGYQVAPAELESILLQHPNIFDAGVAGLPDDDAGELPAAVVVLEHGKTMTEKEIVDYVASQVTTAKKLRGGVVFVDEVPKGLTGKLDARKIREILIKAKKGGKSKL
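Purified P. pyralis luciferase, 10 nM final, with Km-level 10 uM D-luciferin and 10 uM ATP in 50 mM Tris acetate pH 7.5, 10 mM Mg acetate, 0.01% Tween-20, 0.05% BSA; 6-point qHTS titration about 60 µM downward; luminescence read.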
Luc counter: blocks Kinase-Glo luciferase, a counter-screen artifact; 0.28% of 200,000 active; Kinase-Glo luciferase, ATP luminescence, 8 min; Potency, µM (top dose mostly 38.3 µM), most hits filed as inhibitors; Q27757; AID 1379; also: nearly all actives have a fitted effect of over 60% in size
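Luminescence was the read-out, taken after 8-minute incubation at ambient temperature. Luciferase turned over luciferin with 10 uM ATP in imidazole pH 7.2 buffer containing KCl, MgCl2, Tween 20 and BSA.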
ELG1 genotox: induces genotoxicity in HEK293T cells with luciferase-tagged ELG1; HEK293T ELG1-luciferase reporter, luminescence, 16 h; Potency, µM (series often up to 46 µM), hits mostly activators; 1.3% of 330,000 active; also: nearly all actives have a fitted effect of over 60% in size
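Genotoxic stress is detected as increased luminescence from luciferase-tagged ELG1 in HEK293T cells, measured with ONE-Glo after a 16 hr treatment at 37 °C.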
NPC1 prom act: activators of NPC1 promoter | Huh7 NPC1 promoter luciferase reporter, 24 h | Potency, µM (highest dose often 9.22 µM), usual class: activators | 2.4% of 320,000 active | AID 485313; also: nearly all actives have a fitted effect of over 60% in size
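In 1536-well qHTS, Huh7 cells harboring an NPC1 promoter–luciferase construct received compound for 24 h; activation was quantified by luminescence following luciferase reagent addition.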
Rab9 promoter act: Rab9 promoter activation; Huh7 Rab9 promoter-luciferase reporter, luminescence, 24 h; Potency, µM (highest dose often 9.22 µM), hits mostly activators; 2.8% of 320,000 active; also: nearly all actives have a fitted effect of over 60% in size
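Steps: seed 1500 Huh7 Rab9-luc cells per well, rest 2 h at 37 °C; add compound in DMSO; incubate 24 h; add luciferase reagent, 10 min ambient; read luminescence.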
SMN2 splice up: increases expression of the SMN2 splice variant; 2.8% of 210,000 active; HEK293 SMN2-luciferase splicing reporter, luminescence, 30-36 h; Potency, µM (series often up to 46.1 µM), actives largely listed as activators; also: nearly all actives have a fitted effect of over 55% in size
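HEK293 cells carry an SMN2 […]–luciferase reporter in which exon 7 inclusion puts luciferase in frame. Cells were plated 10-12 h before compound addition, then incubated 30-36 h at 37C. ONE-Glo luminescence was read; sodium butyrate at 4.5 mM final served as control.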
Numbers stand for hits; – = inactive; ? = inconclusive; · = no result shown; [ ] = another dose, or the depositor's remark. Calls follow the shape of the dose curve; as a rule, active = well fitted curve in the direction sought with a large enough effect; inconclusive = small, poorly fitted or top-dose-only effect, or another doubt; inactive = no such curve, though single readings can be large; an effect the other way counts as inactive or inconclusive.

SMILES	FLuc modulator	Luc counter	ELG1 genotox	NPC1 prom act	Rab9 promoter act	SMN2 splice up
CCCCOc1ccc(-c2nnc(-c3ccncc3)o2)cc1	12µM	·	?	?	4µM	·
COc1ccccc1CNC(=O)C1CCN(S(=O)(=O)c2ccc3c(ccn3C)c2)CC1	–	·	·	·	·	·
COc1ccc(OC)c(-n2c3c(cc(-c4nc(-c5ccc(Cl)cc5)cs4)c2=O)C(=O)CC(C)(C)C3)c1	–	·	·	·	·	–
OCCC1CN(Cc2cnc(-c3cccc4ccccc34)nc2)CCN1C1CCCCC1 (stereo not drawn)	–	–	–	–	–	·
FCCCOc1ccc(-c2nccc(-c3ccccn3)n2)cc1	19µM	·	?	–	–	·
CCOC(=O)CSc1ncnc2c1cnn2-c1ccc(Cl)cc1	9.5µM	–	–	–	–	–
COc1ccc(NC(=O)/C(C#N)=C/c2ccc(Sc3nncn3C)c([N+](=O)[O-])c2)cc1	–	–	?	–	–	–
Cc1nc2c(-c3ccccc3)c[nH]n2c(=O)c1Cc1ccccc1	26.9µM	–	–	–	?	–
CC(C)(C)C(=O)Nc1nnc(CCc2ccccc2)s1	12µM	·	?	4µM	5.6µM	·
CCn1cc2nc(SCC(=O)Nc3ccc(OC)c(Cl)c3)n(Cc3ccc(OC)cc3)c(=O)c2n1	–	·	·	·	·	–
CC1(C)SC2C(NC(=O)C(NC(=O)N3CCNC3=O)c3ccccc3)C(=O)N2C1C(=O)O (stereo not drawn)	·	–	·	·	·	–
COCCCN1C(=O)c2ccc(C(=O)Nc3cccc(OC)c3)cc2C1=O	11µM	?	?	–	–	–
O=C(Nc1cccc(C(F)(F)F)c1)c1cc(-c2ccc(F)cc2)on1	?	–	?	–	–	–
COC(=O)C1Cc2c([nH]c3ccccc23)CN1C(C)=O (stereo not drawn)	–	·	–	–	–	·
CC(C)CSC1=NSC2=NC(=O)/C(=C\c3coc4ccccc4c3=O)C(=N)N12	17µM	–	–	–	–	–
CCCC(=O)Nc1nnc(S(=O)(=O)N(C)c2ccccc2)s1	0.849µM	·	·	·	·	·
COc1ccc(C(=O)NNC(=S)NC(=O)/C=C/c2cccs2)cc1	2.69µM	?	20.6µM	3.55µM	3.55µM	·
CCN(CC)c1ccc(NC(=O)C2COc3ccc(OC)cc3C2)c(C)c1 (stereo not drawn)	–	·	·	·	·	·
O=C(Cc1ccccc1)Nc1ccc(NC(=O)Cc2ccccc2)c(Cl)c1	–	·	–	–	–	·
CCc1ccc(C2CC(c3ccco3)=NN2S(C)(=O)=O)cc1 (stereo not drawn)	1.3µM	11µM	?	0.45µM	0.32µM	0.5µM
CCOC(=O)Cc1cc(=O)n2[nH]c(-c3ccc(C)cc3)cc2n1	19µM	–	?	–	–	–
CN(C)/C=N/c1ncnc2c1cnn2-c1ccc(C(F)(F)F)cn1	10.7µM	–	?	2.51µM	?	14.1µM
Cc1ccc(C(=O)c2cc3ccccc3o2)cc1	2.13µM	–	?	2µM	2.24µM	?
Cc1cc2c(NCCc3ccccc3)ncnc2s1	12µM	·	?	–	–	·
COc1ccc(CCNC(=O)COC(=O)c2cccs2)cc1	–	·	–	–	–	·
SMILES	FLuc modulator	Luc counter	ELG1 genotox	NPC1 prom act	Rab9 promoter act	SMN2 splice up
Cc1ccc(C(=O)Nc2cccc(C(=O)NCc3ccccc3)c2)cc1	8.49µM	–	–	–	–	–
COc1cccc(C(=O)Nc2cccc(-c3ccccc3)c2)c1	21.3µM	·	–	–	–	·
CCC(=O)Nc1ccc(OCc2nc3ccccc3s2)cc1	4.3µM	–	2.9µM	2µM	0.63µM	5µM
CC(=O)NN1C(=O)/C(=C\c2ccc(C)cc2)SC1=S	?	–	–	–	–	–
CN(c1ccccc1)S(=O)(=O)c1nnc(NC(=O)c2ccccc2)s1	0.19µM	·	·	·	·	·
COc1ccc(C2=NN(CN3C(=O)C(=O)c4ccccc43)C(c3ccc(OC)cc3)C2)cc1 (stereo not drawn)	?	–	?	?	3.5µM	10µM
Cc1cc(NC(=O)COC(=O)[C@@H](NS(=O)(=O)c2ccc(Br)cc2)C(C)C)no1	–	·	–	–	–	·
Cc1ccc2sc(NC(=O)c3ccc(N4C(=O)CCC4=O)cc3)nc2c1C	–	–	–	–	–	–
O=C(O)CC(NC(=O)C(c1ccccc1)c1ccccc1)c1cccc([N+](=O)[O-])c1 (stereo not drawn)	–	·	–	–	–	·
C(=N\Nc1nc2ccccc2[nH]1)/c1cccs1	3.79µM	·	?	3.16µM	3.98µM	·
Cc1cccc(-c2cc3c(nn2)-c2ccccc2C3=O)c1	0.757µM	?	?	2.24µM	3.55µM	10µM
CC(Cc1ccccc1)NC(=O)c1ccc([N+](=O)[O-])cc1 (stereo not drawn)	12µM	–	?	2.8µM	1.8µM	14µM
Cc1ccc(NC(=O)c2ccccc2)s1	2.7µM	?	?	0.71µM	0.63µM	2µM
CCc1nnc(NC(=O)c2oc3cc(C)c(C)cc3c2C)s1	–	–	–	–	–	?
Cc1cc(=O)[nH]c(N/N=C/c2c[nH]c3ccccc23)n1	?	·	–	–	–	·
COc1ccc(OC)c(/C=N/NC(=O)c2cnccn2)c1	–	·	–	–	–	·
COc1cccc(NC(=O)N2CCN(c3cccc(C)c3C)CC2)c1	15.1µM	–	?	–	–	–
Nc1ccc2nc(-c3cc(Cl)c(N)c(Cl)c3)[nH]c2c1	6.01µM	?	?	?	3.16µM	15.8µM
CCOc1ccc(-c2nc(CSCC(=O)NCC3CCCO3)c(C)o2)cc1 (stereo not drawn)	17µM	·	–[9.26 µM]	–	–	·
O=C(NCCN1CCOCC1)c1cc(-c2ccc(Cl)c(Cl)c2)on1	–	·	–	–	–	·
CCOCCCn1c(=N)c(C(=O)NCc2cccnc2)cc2c(=O)n3ccccc3nc21	–	·	·	·	·	–
COc1ccc(/C=C2\SC(=S)N(N3CCOCC3)C2=O)c(OC)c1	?	·	–	–	–	·
CCc1ccccc1NC(=O)N1CCC(CN2CCc3ccccc3C2)CC1	–	·	·	·	·	·
O=C(C#Cc1ccccc1)Nc1cccc(F)c1	4.3µM	·	–	–	–	·
NC(=O)c1cc([N+](=O)[O-])c(Cl)cc1NCc1ccccn1	–	·	–	–	–	·
SMILES	FLuc modulator	Luc counter	ELG1 genotox	NPC1 prom act	Rab9 promoter act	SMN2 splice up
COc1ccc(C2=NN(c3ccccc3)C(=O)/C2=C\c2ccc(O)c(OC)c2)cc1	?	–	–	–	–	–
Cc1ccc(NC(=O)c2cn(-c3cccc(C)n3)cn2)cc1	?	–	?	2.8µM	3.5µM	?
CC1CCN(C(=O)CSc2nc3ccccc3[nH]2)CC1	23.9µM	–	?	2.51µM	3.16µM	15.8µM
N/C(=N\OC(=O)c1ccccc1Cl)c1ccncc1	?	–	–	–	–	·
CC(C)Cc1ccc(C(C)NC(=O)c2ccc(=O)[nH]c2)cc1 (stereo not drawn)	–	–	–	–	–	–
CCCCCN(C(=O)NC(=O)Nc1ccccc1C)S(=O)(=O)c1ccccc1	–	–	–	–	–	–
CC(=O)Nc1ccc(C2CC(c3ccc(Cl)cc3)=NN2c2ccccc2)cc1 (stereo not drawn)	17µM	·	–	–	–	·

Screening data from PubChem BioAssay.
